“And” between values parts separate entries of the source, which are not always exact repeats. Equal entries are not always repeated.
What was measured:
Test in all cases: cell viability relative to vehicle control; higher = less cytotoxic
Conditions in all cases: 10 µM
K562 = test system: K562
Procedure, shortened: (§1)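 Each screen used CRISPR-edited mutant and wild-type clones from four leukaemia lines. Compounds were acoustically dispensed at a single 10 µM dose, and CellTiter-Glo luminescence was read after 48 h with the supernatant first removed. Viability was analysed in Genedata Screener and given as percent of the on-plate vehicle control.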

MARIMO = test system: MARIMO
Procedure, shortened: as §1

MOLM14 = test system: MOLM14
Procedure, shortened: as §1

OCI-AML2 = test system: OCI-AML2
Procedure, shortened: as §1

| Compound | cell viability (K562; SRSF2 genotype: SRSF2 P95H/wt) | cell viability (K562; SRSF2 genotype: SRSF2 wt/wt) [%] | cell viability (MARIMO; SRSF2 genotype: SRSF2 P95H/wt) [%] | cell viability (MARIMO; SRSF2 genotype: SRSF2 wt/wt) [%] | cell viability (MOLM14; SRSF2 genotype: SRSF2 P95H/wt) [%] | cell viability (MOLM14; SRSF2 genotype: SRSF2 wt/wt) [%] | cell viability (OCI-AML2; SRSF2 genotype: P95H/wt) [%] | cell viability (OCI-AML2; SRSF2 genotype: wt/wt) [%] |
| --- | --- | --- | --- | --- | --- | --- | --- | --- |
| COc1cc(C[C@H](C)[C@H](C)Cc2ccc3c(c2)OCO3)ccc1O [Anwuligan] | 88.8% and 87% | 87.9 | 87 | 94.9 | 88.3 | 83.1 | 76.8 | 83.5 |
| CN1CCCN(C(=O)c2cccc(-c3ccc(/C=C4/C(=O)Nc5ccc(Cl)cc54)o3)c2)CC1 | 0.32% | 0.41 | 0.26 | 0.37 | 0.32 | 0.29 | 0.21 | 0.42 |
| Cc1cccc(C)c1NC(=O)c1cc(S(N)(=O)=O)c(Cl)cc1O [Xipamide] | 101% and 94.8% | 104 | 103 | 113 | 101 | 107 | 97.5 | 106 |
| C[C@@H]1C[C@H]2[C@@H]3CCC4=CC(=O)C=C[C@]4(C)[C@@]3(F)[C@@H](O)C[C@]2(C)[C@@]1(O)C(=O)CO [Dexamethasone] | 99.7% and 95.1% | 92.8 | 106 | 99.8 | 95.4 | 90.6 | 98.2 | 103 |
| O=C(/C=C/N1C[C@H]2C[C@@H]1CN2c1ccccn1)c1ccccc1O | 93.1% and 98% | 97.1 | 95.5 | 96.5 | 102 | 99.2 | 104 | 105 |
| Nc1ncnc2c1c(-c1cccc(OCc3ccccc3)c1)cn2C1CC(CN2CCCC2)C1 (stereo not given) | 85.5% and 90.3% | 88.4 | 47.1 | 40.6 | 39.4 | 55.1 | 35.1 | 41.8 |
| Cc1ccc(CN(CC(O)COc2cccc3[nH]ccc23)C(C)(C)C)cc1 (stereo not given) | 71% and 71.5% | 66.8 | 67 | 76.8 | 68 | 74 | 83.4 | 86.2 |
| CN(C)C(=O)CCSC(SCCC(=O)O)c1cccc(/C=C/c2ccc3ccc(Cl)cc3n2)c1 (stereo not given) | 102% and 103% | 98.5 | 110 | 111 | 108 | 107 | 101 | 103 |
| O=C(O)c1ccc(-n2nc(-c3ccccc3O)nc2-c2ccccc2O)cc1 [Deferasirox (Exjade)] | 93.5% and 95.5% | 76.4 | 60.3 | 74 | 83.5 | 60 | 58.3 | 67.8 |
| O=C(O)c1cc(C(=O)O)c(C(=O)N(Cc2cccc(Oc3ccccc3)c2)[C@H]2CCCc3ccccc32)cc1C(=O)O | 119% and 108% | 113 | 102 | 103 | 105 | 101 | 106 | 105 |
| CCOc1cn(-c2ccc(F)cc2C)nc1C(=O)Nc1ccc(Oc2ccnc3cc(OC)c(OC)cc23)c(F)c1 | 23.1% and 45.6% | 25.2 | 89.3 | 90.4 | 24.9 | 19.6 | 48.1 | 52.9 |
| N/N=c1\[nH][nH]/c(=N\N)c2ccccc12 [Dihydralazine sulphate] | 93.9% and 93.2% | 95.5 | 95.3 | 94.3 | 106 | 103 | 93 | 95.4 |
| C=C1[C@H](OC(=O)/C=C(\C)CC)C[C@@H](C(C)C)[C@@H]2[C@@H]([C@@H](C)OC(C)=O)C(=O)C[C@@H]12 [Tussilagone] | 83% and 91.6% | 89.5 | 57 | 53.2 | 64.5 | 71.3 | 56.6 | 77.6 |
| CCCCCCCCCCCCCCCC(=O)N[C@@H](CCSC)C(=O)NCC(=O)N[C@@H](Cc1ccc(O)cc1)C(=O)N[C@@H](CCC(N)=O)C(=O)N[C@@H](CCCCN)C(=O)N[C@@H](CCCCN)C(=O)N[C@@H](CC(C)C)C(=O)N[C@@H](CCCNC(=N)N)C(=O)N[C@@H](CO)C(=O)N[C@@H](CCSC)C(=O)N[C@H](C(=O)N[C@@H](CC(=O)O)C(=O)N[C@@H](CCCCN)C(=O)N[C@@H](Cc1ccc(O)cc1)C(=O)N[C@@H](CCCNC(=N)N)C(=O)N[C@@H](CC(C)C)C(=O)O)[C@@H](C)O | 90.8% and 92.9% | 90 | 76.6 | 82.2 | 58.6 | 72.7 | 75.1 | 94.9 |
| CC1(C)CC[C@]2(C(=O)O[C@@H]3O[C@H](CO[C@@H]4O[C@H](CO)[C@@H](O)[C@H](O)[C@H]4O)[C@@H](O)[C@H](O)[C@H]3O)CC[C@]3(C)C(=CC[C@@H]4[C@@]5(C)CC[C@H](O[C@@H]6OC[C@H](O)[C@H](O)[C@H]6O)[C@@](C)(CO)[C@@H]5CC[C@]43C)[C@@H]2C1 [Akebia saponin D] | 107% and 101% | 103 | 105 | 113 | 103 | 108 | 96.4 | 106 |
| O=CO [Formate] | 101% and 91.4% | 99 | 97.5 | 104 | 102 | 106 | 96.7 | 96 |
| N=C1S/C(=C\c2ccc(-c3ccc4c(c3)C(=O)NC4=O)o2)C(=O)N1c1ccc(Br)cc1 [Bioymifi] | 95.1% and 88.2% | 87.4 | 99 | 101 | 90.1 | 93.1 | 96.6 | 93.1 |
| CC1(C)C2CCC1(C)C(O)C2 (stereo not given) [Borneol] | 101% and 89.9% | 94.2 | 89.7 | 99.5 | 97.5 | 99.5 | 87.9 | 105 |
| C=CC(=O)Nc1cccc(Nc2nc(Nc3ccc(Oc4ccnc(C(=O)NC)c4)cc3)ncc2F)c1 | 87.5% and 95.6% | 85.1 | 83.4 | 83.8 | 53.1 | 53.4 | 57.5 | 63.8 |
| C[C@@H]1CC[C@@]2(OC1)O[C@H]1C[C@H]3[C@@H]4CC=C5C[C@@H](O[C@@H]6O[C@H](CO)[C@@H](O)[C@H](O[C@@H]7O[C@H](CO)[C@@H](O)[C@H](O)[C@H]7O)[C@H]6O[C@@H]6O[C@@H](C)[C@H](O)[C@@H](O)[C@H]6O)CC[C@]5(C)[C@H]4CC[C@]3(C)[C@H]1[C@@H]2C [Gracillin] | 31.2% and 29.4% | 1.47 | 70.2 | 11.4 | 12 | 0.55 | 5.61 | 4.21 |

Reference: the supplement of paper PMC10981050
